Out of some 300,000 compounds screened, about 2,300 (0.77%) were called active. This is one part of a sample in which actives are shown more often than they occur. A number with no mark means an inactive call.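 The calls were made as follows: active = more than half of replicate wells show activity change below -50%, luminescence cut by over half; inconclusive = some wells, but at most half, below -50%; inactive = no replicate well below -50%.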

A short description of this test: HSF1 inhibitors in luciferase reporter cells, primary screen, cell-based, NIH3T3, luminescence (AID 2098).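 Also: luciferase reports HSF-1 transcriptional activity via heat shock element; 0% = median of DMSO wells and -100% = zero luminescence signal.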 The conditions noted are these: NIH3T3-HGL HSE-luciferase, MG132-induced, luminescence 8 h; hits give low values; screened at 7.5 µM (by protocol).
Regarding `COc1cc(C(=O)N(C)Cc2cccc(OC)c2OC)ccc1OCC(=O)Nc1cccc(C(F)(F)F)c1`, the activity change, negative = inhibition is -3.36%. Next, `CC(C)(C)C(=O)COC(=O)c1cc(S(=O)(=O)N2CCCCC2)ccc1N1CCOCC1`: 0.13%; `Cc1cccc(NC(=O)c2nc[nH]c2C(=O)NCC(=O)OCc2ccccc2)c1`: -13.1%. In the case of `COc1cccc(CN(C)CC2CCCN(CCc3ccc(Cl)cc3)C2)c1OC` (stereo not given) it was -81.7% (active). In the case of `CCN1C(=O)[C@H]2[C@@H](c3ccc(SC4CCCCC4)c(OC)c3)N[C@@](Cc3ccccc3)(C(=O)OC)[C@H]2C1=O` it was 6.65%; in that of `COc1ccccc1Cc1nc(-c2ccc(C)cc2)no1`, 12%; in that of `COC(=O)c1cc(S(=O)(=O)Nc2ccc(C)c(F)c2)c[nH]1`, 5.93%. Regarding `O=C(Nc1ccccc1Cl)/C(Cl)=C(\Cl)S(=O)c1ccccc1` (stereo not given), the activity change, negative = inhibition is -63.2% (active). In the case of `CCN(C(=O)CSc1nnc(-c2ccncc2)o1)c1ccccc1` it was -5.45%; in that of `COC(=O)c1nc(NC(=O)c2ccc(Cl)cc2)n[nH]1`, -3.56%; in that of `CCOc1cccc(-n2nnnc2-c2ccc(OC)cc2)c1`, -2.61%. Next, `COc1ccccc1C(c1nnnn1CC1CCCO1)N1CCN(c2ccccc2)CC1` (stereo not given): -0.551%; `CCOc1ccc(C(=O)Nc2ccncc2)cc1`: 4.46%; `O=C(Nc1c(Br)cc2c(c1Br)Cc1ccccc1-2)C(F)(F)F`: -5.38%.

In the case of `COC(=O)c1nc(NC(=O)c2ccc(C(C)(C)C)cc2)n[nH]1`, the activity change, negative = inhibition is -75.2% (active).

With `O=C(NCc1cccs1)C1CCN(S(=O)(=O)c2ccc(Cl)cc2)CC1`, the activity change, negative = inhibition was 4.22%. As to `O=C(CN1CCOCC1)Nc1cccc([N+](=O)[O-])c1`, the activity change, negative = inhibition was 6.69%. In the case of `O=C(NCCCc1ccccc1)C(=O)NCC1OCCN1S(=O)(=O)c1ccccc1` (stereo not given) it was 3.32%; in that of `COC(=O)[C@@]12CCCN1[C@H](c1ccc(-c3ccc(F)cc3)c(OC)c1)[C@H]1C(=O)N(C)C(=O)[C@H]12`, 20.6%; in that of `O=C(c1ccc(O)cc1)c1ccc(C(=O)O)c(C(=O)O)c1`, -68% (active).

As for `CCOc1ccc(NC(=O)CN(C)C(=O)COc2cccc(CC)c2)cc1OCC`, the activity change, negative = inhibition is 3.71%. With `CC(=O)Nc1cccc(C(=O)OCC(=O)NCc2cc(C)c(O)c(C)c2)c1`, the activity change, negative = inhibition was 9.36%.

Take `Cc1cc2ccccc2n1CCC(=O)O`: the activity change, negative = inhibition is -0.843%. Next, `CCCCn1c(N)c(N(CC(C)C)C(=O)c2ccc(Br)o2)c(=O)[nH]c1=O`: 4.02%; `NS(=O)(=O)c1ccc(CCNC(=O)CN2C(=O)c3ccccc3S2(=O)=O)cc1`: -3.35%; `COC(=O)CCCC1=CC2=CC(=O)C(C)(OC(=O)c3cccs3)C(=O)C2=CN1CC1CC1` (stereo not given): -2.87%. With `Cc1cccc(-n2ncc(Cl)c(Cl)c2=O)c1`, the activity change, negative = inhibition is -95.3% (active). Next, `COc1ccccc1C(=O)NC(CCSC)C(=O)N1CCN(C/C=C/c2ccccc2)CC1` (stereo not given): 6.22%; `O=C(CCC1CCCCC1)Nc1cc(C(F)(F)F)ccc1N1CCOCC1`: 3.1%; `CCc1c(C)nc(N2CCN(Cc3ccccc3)CC2)[nH]c1=O`: -0.365%. For `Cc1cc(C(=O)Cn2cnc3cc([N+](=O)[O-])ccc3c2=O)c(C)n1CC1CCCO1` (stereo not given), the activity change, negative = inhibition was 3.88%. Next, `Cc1cccc(NC(=O)c2nc(S(=O)(=O)Cc3ccccc3)ncc2Cl)c1`: -83.8% (active). For `Cc1nc(-c2ccc(F)cc2)c(CC(=O)Nc2cccc(S(=O)(=O)N3CCOCC3)c2)s1`, the activity change, negative = inhibition was 4.76%.

As for `C/C(=C/C(=O)N1CCN(C)CC1)C(=O)O`, the activity change, negative = inhibition is -83.7% (active). In the case of `COCOc1cc(O)c(C(=O)/C=C/c2ccc(OCOC)c(OCOC)c2)c(OCOC)c1` it was 23.1%; in that of `COc1ccc(S(=O)(=O)N(C)CC(=O)N2CCCC2)cc1`, 0.377%; in that of `Cc1ccn2c(=O)c(NC(=O)c3cccc4ccccc34)c(C)nc2c1`, -1.23%. As to `COc1ccccc1C(=O)NC(=S)Nc1ccccc1N1CCCCC1`, the activity change, negative = inhibition is -53.8% (active). In the case of `CC(=O)NC1CCN(CC(=O)Nc2nccs2)CC1` it was 0.912%; in that of `COc1cccc(CCNC(=O)COc2cccc3c2OC(C)(C)C3)c1`, -0.825%. As for `COc1ccc(C(=O)O/N=C(\N)c2ccccn2)cc1[N+](=O)[O-]`, the activity change, negative = inhibition was 12.7%.

Consider `Cc1ccc(CS(=O)(=O)c2ncc(Cl)c(C(=O)Nc3nnc(C)s3)n2)cc1`, for which the activity change, negative = inhibition is -63.4% (active).

Take `COC(=O)c1ccc(OCC(O)CN(CCO)CC(O)Cn2ccc3ccccc32)cc1` (stereo not given): the activity change, negative = inhibition was -1.93%. Turning to `COc1ccc(NC(=O)CSc2nc(C)cs2)cc1`, the activity change, negative = inhibition is -86.2% (active).

For the compound `COc1ccc(C(=O)NC(=S)N2CCNC(=O)C2CC(=O)OC(C)C)cc1` (stereo not given), the activity change, negative = inhibition was -54.5% (active). In the case of `CSc1ccc(S(=O)(=O)NCC(=O)OCC(=O)NC2(C#N)CCCCC2)cc1[N+](=O)[O-]` it was 4.69%; in that of `COc1cc(Cl)ccc1OCc1cc(C(=O)N(C)CCc2c(C)n[nH]c2C)no1`, 11.4%; in that of `COC(=O)c1ccc(NS(=O)(=O)c2cc3c4c(c2)C(C)C(=O)N4CCC3)cc1` (stereo not given), -0.43%. `Cc1ccc(/C=C2\SC(=S)N(CCC(=O)Nc3ccc(O)cc3)C2=O)cc1`: the activity change, negative = inhibition is 2.79%. In the case of `O=C(COc1ccccc1)Nc1ccc(C(=O)N2CCCC2)cc1` it was -3.01%; in that of `Cc1ccc(S(=O)(=O)N(C)c2ccc(OCC(=O)OCc3ccc(C#N)cc3)cc2)cc1`, -4.36%. In the case of `CCOc1ccccc1NC(=O)c1cccnc1` it was -2.44%; in that of `Cn1c(=N)n(CC(O)c2cccs2)c2ccccc21` (stereo not given), -12.7%. Next, `COc1cc(OC)c(C(=O)OCC(=O)N2CC(=O)Nc3ccccc32)cc1OC`: 11.6%; `CCOC(=O)/C(=C\c1ccc([N+](=O)[O-])cc1)C(=O)c1cc(C(C)=O)c(Nc2ccccc2)s1`: -93.6% (active); `COc1ccc(CCNC(=O)Cc2ccc(C)cc2)cc1OC`: -5.1%.

Take `COc1ccc(C(=O)NC(=S)Nc2ccccc2N2CCN(S(C)(=O)=O)CC2)cc1OC`: the activity change, negative = inhibition is -1.5%.

For `CN(C)S(=O)(=O)c1ccc(N2CCCC2)c(C(=O)Nc2ccc(Br)cc2F)c1`, the activity change, negative = inhibition is 0.082%.

With `O=C(Cc1ccc(Br)cc1)NCCc1ccccc1`, the activity change, negative = inhibition is 3.74%. In the case of `Cc1ccsc1C(=O)OCC(=O)c1cc(C)n(CC2CCCO2)c1C` (stereo not given), the activity change, negative = inhibition was -88.5% (active). Regarding `OCCCNc1nccc(-c2cc(Nc3cccc(Cl)c3)ncn2)n1`, the activity change, negative = inhibition is -63.5% (active). Turning to `CSC1=N/C(=C\C=C\c2cccs2)C(=O)S1`, the activity change, negative = inhibition is -67.1% (active). In the case of `Cc1cc(C(=O)CCl)c(C)n1CC1COc2ccccc2O1` (stereo not given) it was 19.5%; in that of `Cc1cc2oc3ccc(NCCC4CCCN4C)cc3c(=O)c2cc1C` (stereo not given), 6.14%; in that of `Cc1cccc(C2=N/C(=C/c3cccs3)C(=O)O2)c1`, -10.1%.

For `C=CCOc1ccc(/C=C/C(=O)OC(C)C(=O)Nc2ccc(NC(C)=O)cc2)cc1` (stereo not given), the activity change, negative = inhibition was 12.2%. In the case of `CCOC(=O)CSc1nnc(-c2ccncc2)o1` it was -9.32%. On to `O=C(Nc1ncccc1O)c1ccc(C(=O)c2ccccc2)cc1`, for which the activity change, negative = inhibition is -2.64%.

Consider `O=C(O)c1cc(Cl)c(Cl)cc1C(=O)Nc1cccc2ncccc12`, for which the activity change, negative = inhibition was 15.1%.

Turning to `COc1ccc(Sc2nc(-c3ccccc3)ncc2OC)cc1`, the activity change, negative = inhibition is -4.54%. Regarding `O=C(CSc1ncccn1)NCCc1ccccc1`, the activity change, negative = inhibition is -68.6% (active). Next, `CSc1ncccc1C(=O)NC1CCCCCC1`: -4.75%. Next, `COc1ccc(CC(=O)OC(C)C(=O)Nc2ccc(S(N)(=O)=O)cc2)cc1` (stereo not given): -3.68%; `CN(C)CCCNC(=S)N1CCC(c2nc3ccccc3[nH]2)CC1`: -2.77%. Next, `Cc1cccc(N2CCN(C(c3ccccc3)c3nnnn3CC3CCCO3)CC2)c1C` (stereo not given): -61% (active).

Take `O=C(COC(=O)c1ccccn1)NNC(=O)c1ccc([N+](=O)[O-])cc1`: the activity change, negative = inhibition is -1.26%. With `COc1ccccc1C(=O)NC(=O)COC(=O)c1ccco1`, the activity change, negative = inhibition was -2.8%. Next, `N/C(=N\OC(=O)CCC1CCCCC1)c1ccccn1`: 17.7%. Consider `CN(C(=O)c1cc2c(=O)n3ccccc3nc2s1)C1CCCCC1`, for which the activity change, negative = inhibition was 23.2%.

Regarding `COc1ccc(S(=O)(=O)N2CCCCC2)cc1NC(=O)c1cc([N+](=O)[O-])ccc1N1CCOCC1`, the activity change, negative = inhibition was -3.7%. With `COc1ccc(C(=O)OCC(=O)NCCCc2ccccc2)cc1OC`, the activity change, negative = inhibition is -6.5%. Next, `O=S(=O)(NCc1ccccn1)c1ccc(F)cc1`: -83.2% (active). In the case of `COc1ccccc1C(=O)NC(CCSC)C(=O)NNC(=O)c1ccccc1C` (stereo not given) it was -4.57%. Next, `O=S(=O)(/C=C/c1ccccc1)N1CCNCC1`: 0.181%. For the compound `O=C(Nc1cccc2ncccc12)C(Cl)(Cl)Cl`, the activity change, negative = inhibition is -59.5% (active). Next, `O=C(Nc1ccc(C(=O)O)c(O)c1)c1ccccc1`: 2.77%; `CN1CCN(c2cc(=O)n(-c3ccc(Cl)cc3)c(=O)[nH]2)CC1`: -10.9%.

In the case of `O=C(NCC1(N2CCCCC2)CCCCC1)c1ccc(NS(=O)(=O)c2ccc(F)cc2)cc1`, the activity change, negative = inhibition is -3.19%. Next, `CC1COc2ccccc2N1S(=O)(=O)c1ccccc1` (stereo not given): -6.19%.

As to `CCOC(=O)c1c(C)[nH]c(C)c1S(=O)(=O)N(C)CC(=O)Nc1ccccc1C`, the activity change, negative = inhibition was 4.41%. In the case of `CN(CC(=O)Nc1ccccc1Cl)C(=O)COc1cccc2c1OC(C)(C)C2` it was 4.06%. In the case of `Cc1nc2ccccc2c(=O)n1NC(=O)c1ccc(Cl)c([N+](=O)[O-])c1` it was 1.5%; in that of `CCc1ccc(NC(=O)CC2C(=O)NCCN2C(=S)Nc2ccccc2)cc1` (stereo not given), -1.21%. Take `O=C(Nc1cccc(-c2cccc(Cl)c2)c1)C1CCN(C2CCC2)CC1`: the activity change, negative = inhibition was -1.45%. In the case of `CC(=O)O[C@H]1CC[C@@]2(C)[C@@H](CC[C@@H]3[C@@H]2CC[C@]2(C)[C@@H](C(C)(C)O)C[C@@H]32)C1` it was -1.58%.

(Values after PubChem BioAssay AID2098 (Broad Institute, 2009).)
